# PubChem BioAssay AID504415 (Broad Institute, 2011)
# Measured potencies and affinities stand elsewhere. Inconclusive results are not listed. The source made the active and inactive calls.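 How the source made its calls: active means compound lowering the signal whose fitted half-maximal concentration is at most ten times its top tested dose; inconclusive means flat curve with 30 to 70% loss, or poor fit; inactive means the rest.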
# Experiment: Mcl1-dependent cancer cell viability – HMC-1-8 cells, luminescence, dry powder, selectivity assay for A1 inhibitor project, dose response (AID 504415)
compound,measurement,value
C/C1=C/C(=O)O[C@@H]2C[C@@H](CC[C@H](C)/C=C\CC1)O[C@@](O)(C1CSC(=O)N1)C2 (stereo partly specified),outcome,inactive
